This is a sample that favours compounds with a hit; in the whole collection about 4.8% have one here.
DAX1 inh-1 – inhibitors of DAX1 repression of SF-1 activated StAR promoter. HEK293T StAR-luciferase reporter, SF-1/DAX-1 repression relief. inhibition, % at 6.8 µM. 370,000 compounds, 1.1% hits;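 active = inhibition above the mean over all tested compounds plus 3 SD, cut at about 3.6% in these data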;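 also: higher inhibition means more luminescence from relief of DAX-1 repression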
hgDAF12 agonist – agonists of H. glycines DAF-12 nuclear receptor. HEK293 GAL4-hgDAF12 UAS-luciferase reporter, agonist luminescence; normalized to butyrate control. activation, % at 6.8 µM. 370,000 compounds, 1.8% hits. AID 687014;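 active = activation above a cutoff set at the mean of all screened compounds plus 3 SD, cut at about 10% in these data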
ssDAF-12 act – S. stercoralis DAF-12 activation, primary screen. HEK293 ssDAF-12/GRIP1 lit1-tk-luc reporter, luminescence; % of 3 µM dafachronic acid response. AID 652126. activation, % at 6.8 µM. 370,000 compounds, 1% hits;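 active = activation above the mean over all tested compounds plus 3 SD, cut at about 0.9% in these data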
SMARCA2 act – increases SMARCA2 function in MMTV reporter cells | activation, % at 9.1 µM | MG213 cells, MMTV-luciferase reporter, dexamethasone, overnight | 370,000 compounds, 1% hits; in the data active = activation above about 7.8%
DAX1 inh-2 – inhibitors of human orphan nuclear receptor DAX1 (NR0B1); P51843; HEK293 Gal4-DAX1 luciferase reporter, luminescence; inhibition, % at 6.75 µM; 340,000 compounds, 0.99% hits;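 active = inhibition above the mean over all tested compounds plus 3 SD, cut at about 4.2% in these data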;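 also: inhibition shows as a rise in luminescence from relieved DAX1 repression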
Target sequence (P51843 207-470 limits assumed): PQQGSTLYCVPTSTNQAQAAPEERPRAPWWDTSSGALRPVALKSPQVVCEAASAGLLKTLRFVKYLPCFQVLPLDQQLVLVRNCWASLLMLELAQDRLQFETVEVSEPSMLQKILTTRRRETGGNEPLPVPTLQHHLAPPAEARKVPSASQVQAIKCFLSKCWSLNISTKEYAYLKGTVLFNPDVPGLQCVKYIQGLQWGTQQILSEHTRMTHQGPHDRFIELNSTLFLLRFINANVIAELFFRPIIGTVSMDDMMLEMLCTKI
hcDAF-12 act – activates DAF-12 receptor from parasite H. contortus; HEK293 hcDAF-12 lit1-tk-luc reporter, luminescence; 0% DMSO, 100% Δ7-dafachronic acid; activation, % at 6.8 µM; 370,000 compounds, 1.4% hits;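 active = activation above the mean of all tested compounds plus 3 SD, cut at about 5.5% in these data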
A number is an active result; n = inactive; x = not tested or not shown; ! = not active in a repeat.

SMILES	DAX1 inh-1	hgDAF12 agonist	ssDAF-12 act	SMARCA2 act	DAX1 inh-2	hcDAF-12 act
CC(=O)c1ccc(-n2c(-c3cc(-c4ccco4)[nH]n3)n[nH]c2=S)cc1	n	n	n	n	5.6	n
Cc1cc(OCCN2CCOCC2)ccc1Cl	n	12	n	n	n	n
Cc1cc(NC(=O)CSc2nc3c(C)ccc(C)c3cc2C#N)no1	n	n	n	n	5.7	n
Cc1cccc(N2CCN(c3nnc(C(F)(F)F)s3)CC2)c1	n	n	n	n	n	n
CC(NCC(=O)NCCc1ccc(S(N)(=O)=O)cc1)c1ccc(F)cc1 (stereo not drawn)	n	n	n	n	n	n
CC(C)(C)OC(=O)C1[C@H](O)C=CC[C@H]1S(=O)c1ccccc1 (stereo partly drawn)	x	n	n	x	x	n
COc1ccccc1C(=O)COC(=O)CSC(C)C(=O)Nc1cc(C)on1 (stereo not drawn)	n	n	n	n	n	n
COc1ccc(-c2coc3cc(OC(C)=O)ccc3c2=S)cc1	n	11.1	n	n	4.5	n
C/C(=N\NC(=O)c1ccccc1)c1ccc2c(c1)OCO2	n	n	n	n	5.2	n
COc1cc(-c2cc3nc(NCc4cccs4)ccn3n2)cc(OC)c1OC	n	n	n	n	x	n
COc1ccc(N2CCN(C(=O)CCc3ccccc3)CC2)cc1	n	n	n	n	n	n
O=C(CSc1nc(=O)n(CCN2CCOCC2)c2c1CCC2)Nc1ccc(OC(F)(F)F)cc1	n	n	n	n	n	n
O=C(CSc1nnc(NC(=O)c2ccccc2)s1)NCc1ccco1	n	n	n	n	n	n
COc1ccccc1/C=C/c1ccc2cccc(O)c2n1	n	n	n	n	n	n
Cc1ccccc1-c1nc2cc(NC(=O)C3CC3)ccc2o1	n	11.4	n	n	n	n
COc1ccc(NC(=O)CSc2nnc3ccc(-c4cccnc4)nn23)cc1OC	n	n	n	n	n	n
NS(=O)(=O)c1ccc(NC(=O)c2cccc3cc4ccccc4nc23)cc1	n	n	0.9	n	n	n
Cc1cc(C)c(C#N)c(SCC(=O)Nc2cc(C)on2)n1	n	11	n	n	n	n
C/C(CCc1ccc2c(c1)OCO2)=N\NC(=O)c1ccccc1	n	11	2.5	n	n	n
Nc1c(C(=O)Nc2ccccc2)sc2ncc([N+](=O)[O-])cc12	n	n	n	n	x	n
Nc1cccc(C(=O)c2ccccc2C(=O)O)c1	n	n	n	n	n	n
COc1ccc(Cn2cc(CN3CC(N4CCN(CCO)CC4)CS3(=O)=O)nn2)cc1 (stereo not drawn)	n	n	n	n	x	n
Cc1cccc(NC(=S)N/C(=N/S(=O)(=O)c2ccccc2)c2ccccc2)c1	n	12.1!	n	n	n	n
CC(=O)Nc1cc(C)ns1	n	n	n	n	4.3	n
Fc1ccc(-n2nnc(-c3cccnc3)n2)cc1	n	11	n	n	n	n
SMILES	DAX1 inh-1	hgDAF12 agonist	ssDAF-12 act	SMARCA2 act	DAX1 inh-2	hcDAF-12 act
O=C(CSc1nc2nc(-c3cccs3)cc(C(F)(F)F)c2c(=O)[nH]1)C(F)(F)F	n	13	n	n	n	n
C/C(CC(=O)Nc1ccc2c(c1)OCCO2)=N\NC(=O)c1cccc(O)c1	n	n	n	n	6.4	n
CCn1cnc2cc(NCc3nc4ccccc4n3Cc3ccccc3)ccc21	n	n	n	n	n	n
O=C(CSc1nnc(NC(=O)Cc2ccccc2)s1)NCC1CCCO1 (stereo not drawn)	n	n	n	n	n	n
Cc1nc(N2CCOCC2)nc(N2CCCCC2C)c1[N+](=O)[O-] (stereo not drawn)	n	n	n	n	5.5	n
Cn1c(/N=C/c2ccc3c(c2)OCO3)nc2ccccc21	n	n	n	n	n	5.9
C/C(CC(=O)Nc1ccc(C)c(Cl)c1)=N\NC(=O)c1ccco1	n	12	1.0	n	n	n
O=C(/C=C/Nc1ccc(Br)cc1F)c1ccccc1	n	n	n	n	n	n
C/C(CCc1ccc2c(c1)OCO2)=N\NC(=O)c1ccccc1Cl	n	n	n	n	n	n
OCC(O)/C=N/Nc1nc(Nc2ccccc2)nc(Nc2ccccc2)n1 (stereo not drawn)	n	n	n	n	n	n
Cc1ccc(O)c(NC(=O)C2CC(c3cccc(Br)c3)=NO2)c1 (stereo not drawn)	n	n	n	n	n	n
Brc1ccc(C2NCCS2)cc1 (stereo not drawn)	n	n	n	n	n	n
CCOC(=O)NC(=O)CSc1nc(C)cc(C)c1C#N	n	13	n	n	n	n
CCC1CCCCN1CCCNC(=O)C1CCN(c2nnc(-n3cccc3)s2)CC1 (stereo not drawn)	n	n	n	n	n	n
O=C(O)CCSc1nc2ccccc2n1-c1ccccc1	n	n	n	n	n	6.0
Cc1oncc1C(=O)Nc1ccc(C(F)(F)F)cc1	4.3	n	n	n	n	n
CCOc1ccc(NC(=O)CSc2nnnn2C2CC2)cc1S(=O)(=O)N1CCCC1	n	n	n	n	n	n
Cc1c(S(=O)(=O)N2CCCCC2)c(=O)n(C)c(=O)n1C	n	n	n	n	4.3	n
O=S(=O)(c1ccc(N=C2NN=C(c3cc(F)ccc3F)CS2)cc1)N1CCOCC1	n	n	n	n	x	n
NS(=O)(=O)c1ccc(N=NN2CCCCC2)cc1	n	n	n	n	n	n
Cc1ccc(Cc2c(C(C)(C)C)nc3cc(C)c(Br)c(C)n23)cc1	n	n	1.2	n	x	n
O=C(CSc1nnc(NC(=O)c2ccccc2F)s1)NCC1CCCO1 (stereo not drawn)	3.8	n	n	n	n	n
COC(=O)N(C)C[C@@H]1OCc2ccccc2-c2c(n(C)c3ccccc23)C(=O)N([C@H](C)CO)C[C@@H]1C	3.8	n	n	n	n	n
C(=Cc1cnc2ccccc2n1)c1ccc2c(c1)OCO2	n	n	n	n	n	n
COc1ccccc1C(=O)N/N=C1/NC(=O)CC(C(=O)Nc2ccccc2)S1 (stereo not drawn)	n	n	n	n	n	n
CC1=C(C(=O)OCc2ccccc2)C(c2ccccc2Br)NC(=O)N1 (stereo not drawn)	n	n	n	n	n	n
Cc1ccc(-c2ccc(SCC(=O)NC3CCCC3)nn2)cc1	n	n	n	n	n	n
Cc1ccc(-c2nc(N=Nc3ccc(O)cc3)n[nH]2)cc1	n	11	n	n	n	n
N#Cc1ccc(OCC(=O)OCC(=O)Nc2ccc(N3CCOCC3)cc2)cc1	n	n	n	n	n	n
